The panel holds about 83,000 compounds, 20% with a hit somewhere; the sample as a whole holds those more often.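 The endpoint reported here, percent growth, reads 100 for growth as untreated, 0 for no net growth and -100 for all cells dead.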 Activity calls are given as the source filed them. The calls were made as follows: active = growth percent below 10; inactive = the rest.
Key:
Assay in all cases: NCI-60 one-dose screen, 48 h (100 = growth as untreated, 0 = no growth, -100 = all killed)
Details in all cases: 10 µM unless noted
SR leukemia = tested on: SR leukemia
RPMI-8226 leukemia = tested on: RPMI-8226 leukemia
OVCAR-8 ovarian = tested on: OVCAR-8 ovarian
OVCAR-5 ovarian = tested on: OVCAR-5 ovarian
OVCAR-4 ovarian = tested on: OVCAR-4 ovarian
SK-OV-3 ovarian = tested on: SK-OV-3 ovarian
IGROV1 ovarian = tested on: IGROV1 ovarian
OVCAR-3 ovarian = tested on: OVCAR-3 ovarian
HS 578T breast = tested on: HS 578T breast
NCI/ADR-RES ovarian = tested on: NCI/ADR-RES ovarian

Measured: growth

Nc1n[nH]c2cccc(C#Cc3cccc(C(=O)Nc4cc(C(F)(F)F)cc(C(F)(F)F)c4)c3)c12
inactive: SR leukemia 49.7% | RPMI-8226 leukemia 52.6% | OVCAR-8 ovarian 82.9% | OVCAR-5 ovarian 75.9% | OVCAR-4 ovarian 85.4% | SK-OV-3 ovarian 109% | IGROV1 ovarian 45.7% | OVCAR-3 ovarian 90.6% | HS 578T breast 54.9% | NCI/ADR-RES ovarian 74.2%

NC(N)=NCCCCCNc1noc(Cc2c[nH]c3cc(Br)ccc23)n1
inactive: SR leukemia 98.3% | RPMI-8226 leukemia 39.6% | OVCAR-8 ovarian 64.6% | OVCAR-5 ovarian 85.4% | OVCAR-4 ovarian 67.5% | SK-OV-3 ovarian 83.7% | IGROV1 ovarian 56.3% | OVCAR-3 ovarian 33.4% | HS 578T breast 56.9% | NCI/ADR-RES ovarian 101%

N#Cc1ccc(O)c(C2=NCC(c3cccc(Oc4ccccc4)c3)O2)c1 (stereo not given)
inactive: SR leukemia 19.7% | RPMI-8226 leukemia 28.1% | OVCAR-8 ovarian 12.9% | OVCAR-5 ovarian 55.5% | OVCAR-4 ovarian 18.3% | IGROV1 ovarian 19.2% | OVCAR-3 ovarian 27.3% | HS 578T breast 52.6%
active: SK-OV-3 ovarian -1.44% | NCI/ADR-RES ovarian 2.42%

COc1ccc(C2=Nc3c(N)nc(N)nc3NC(c3cccc(Nc4ccnc5cc(C(F)(F)F)ccc45)c3)C2)cc1 (stereo not given)
active: SR leukemia -3.78%
inactive: RPMI-8226 leukemia 18.2% | OVCAR-8 ovarian 75.6% | OVCAR-5 ovarian 116% | OVCAR-4 ovarian 68.9% | SK-OV-3 ovarian 84% | IGROV1 ovarian 72.1% | OVCAR-3 ovarian 66.4% | HS 578T breast 66.3% | NCI/ADR-RES ovarian 87.6%

Cc1cc(S(=O)(=O)/N=C(\N)n2nc(C)c(C)c2C)c(SCc2ccccc2)cc1Cl
active: IGROV1 ovarian -20.8%
inactive: SR leukemia 65.8% | RPMI-8226 leukemia 26.5% | OVCAR-8 ovarian 72.8% | OVCAR-5 ovarian 90% | OVCAR-4 ovarian 63.3% | SK-OV-3 ovarian 106% | OVCAR-3 ovarian 81% | HS 578T breast 77.4% | NCI/ADR-RES ovarian 57.4%

COc1ccc(\C=N/N=C(N)/C(N)=N\N=C/c2ccc(OC)cc2)cc1
inactive: SR leukemia 46.9% | RPMI-8226 leukemia 79.2% | OVCAR-8 ovarian 117% | OVCAR-5 ovarian 107% | OVCAR-4 ovarian 117% | SK-OV-3 ovarian 96.1% | IGROV1 ovarian 122% | OVCAR-3 ovarian 108% | HS 578T breast 87.3% | NCI/ADR-RES ovarian 107%

Fc1cccc(Oc2ccc(Nc3ncnc4ccc(OCCCN5CCOCC5)cc34)cc2Cl)c1
active: SK-OV-3 ovarian 7.14%
inactive: SR leukemia 20.9% | RPMI-8226 leukemia 38.5% | OVCAR-8 ovarian 62% | OVCAR-5 ovarian 78.1% | OVCAR-4 ovarian 53.5% | IGROV1 ovarian 12.1% | OVCAR-3 ovarian 45.4% | HS 578T breast 74.5% | NCI/ADR-RES ovarian 55.1%

O=C(Nc1nc(-c2ccc(Cl)cc2)nc2c1sc(=S)n2-c1ccccc1)C(F)(F)F
active: OVCAR-4 ovarian -53.5%
inactive: SR leukemia 19.9% | RPMI-8226 leukemia 51.2% | OVCAR-8 ovarian 27.1% | OVCAR-5 ovarian 62.6% | SK-OV-3 ovarian 25.2% | IGROV1 ovarian 32.9% | OVCAR-3 ovarian 16.8% | HS 578T breast 11.5% | NCI/ADR-RES ovarian 32%

COC(=O)c1cc(N=C2NC(=O)/C(=C/C=C/c3ccccc3)S2)ccc1O
inactive: SR leukemia 27.5% | RPMI-8226 leukemia 18.8% | OVCAR-8 ovarian 25.6% | OVCAR-5 ovarian 71% | OVCAR-4 ovarian 58.9% | SK-OV-3 ovarian 33.3% | IGROV1 ovarian 37.6% | OVCAR-3 ovarian 18.7% | HS 578T breast 35.3%
active: NCI/ADR-RES ovarian 5.59%

O=C(CSc1oc(-c2ccccc2)nc1S(=O)(=O)c1ccccc1)Nc1ccc(F)cc1
inactive: SR leukemia 83.8% | RPMI-8226 leukemia 55.7% | OVCAR-8 ovarian 88.7% | OVCAR-5 ovarian 87.5% | OVCAR-4 ovarian 67.4% | SK-OV-3 ovarian 95.8% | IGROV1 ovarian 88.9% | OVCAR-3 ovarian 85.7% | HS 578T breast 97.9% | NCI/ADR-RES ovarian 75.3%

CCC1=C[C@@H]2C[C@]3(C(=O)OC)c4[nH]c5ccccc5c4CC[N@+](CC(=O)Nc4cc5c(cc4OC)N(C)[C@H]4[C@@](O)(C(=O)OC)[C@H](OC(C)=O)[C@]6(CC)C=CCN7CC[C@]54[C@@H]76)(C2)[C@H]13
inactive: SR leukemia 99.4% | RPMI-8226 leukemia 105% | OVCAR-8 ovarian 102% | OVCAR-5 ovarian 109% | OVCAR-4 ovarian 104% | SK-OV-3 ovarian 105% | IGROV1 ovarian 104% | OVCAR-3 ovarian 109% | HS 578T breast 99.4% | NCI/ADR-RES ovarian 106%

c1cc2c(ccc3[nH]c(-c4ccc5[nH]ncc5c4)c4c(c32)CCCC4)n1
active: SR leukemia -7.05%
inactive: RPMI-8226 leukemia 45.8% | OVCAR-8 ovarian 64.4% | OVCAR-5 ovarian 80.4% | OVCAR-4 ovarian 80.7% | SK-OV-3 ovarian 63.4% | IGROV1 ovarian 67.6% | OVCAR-3 ovarian 72.5% | HS 578T breast 75.7% | NCI/ADR-RES ovarian 83.2%

Cn1c(=O)cc2c3c(c(NCCCO)ccc31)C(=O)c1ccccc1-2
inactive: SR leukemia 13.4% | RPMI-8226 leukemia 54.6% | OVCAR-8 ovarian 33.2% | OVCAR-5 ovarian 65.6% | OVCAR-4 ovarian 47.7% | SK-OV-3 ovarian 51.6% | IGROV1 ovarian 41.8% | OVCAR-3 ovarian 54.4% | HS 578T breast 60.2% | NCI/ADR-RES ovarian 57.1%

O=C(O)c1cn(C2CC2)c2cc(N3CCN(Cc4ccc5ccccc5c4O)CC3)c(F)cc2c1=O
active: SR leukemia 6.63% | OVCAR-3 ovarian -26.2% | HS 578T breast -1.88%
inactive: RPMI-8226 leukemia 73.5% | OVCAR-8 ovarian 14.4% | OVCAR-5 ovarian 51% | OVCAR-4 ovarian 32.5% | SK-OV-3 ovarian 49.7% | IGROV1 ovarian 33.3% | NCI/ADR-RES ovarian 48%

COc1ccc(C(=O)c2cc3c(N)c(C(=O)Nc4ccc(C)cc4)sc3nc2C)cc1
inactive: SR leukemia 18.1% | RPMI-8226 leukemia 24.1% | OVCAR-8 ovarian 22% | OVCAR-5 ovarian 29.6% | OVCAR-4 ovarian 51.1% | SK-OV-3 ovarian 35.3% | IGROV1 ovarian 28.6% | NCI/ADR-RES ovarian 14.9%
active: OVCAR-3 ovarian -5.4% | HS 578T breast -1.41%

COc1ccc(C(C)=O)cc1S(=O)(=O)Nc1c(N)nc(SC)[nH]c1=O
inactive: SR leukemia 103% | RPMI-8226 leukemia 96.6% | OVCAR-8 ovarian 105% | OVCAR-5 ovarian 104% | OVCAR-4 ovarian 108% | SK-OV-3 ovarian 124% | IGROV1 ovarian 102% | OVCAR-3 ovarian 103% | HS 578T breast 96.9% | NCI/ADR-RES ovarian 103%

C=C1CC[C@@H]2[C@](C)(COC(C)=O)[C@H](OC(C)=O)CC[C@@]2(C)[C@@H]1CC(Nc1ccc(S(=O)(=O)Nc2ncccn2)cc1)C1=CCOC1=O (stereo not given in full)
active: SR leukemia -4.43% | RPMI-8226 leukemia -12.7% | OVCAR-8 ovarian 3.81% | OVCAR-5 ovarian -1.98% | IGROV1 ovarian 7.21% | OVCAR-3 ovarian -80.6%
inactive: OVCAR-4 ovarian 42.7% | SK-OV-3 ovarian 84.7% | HS 578T breast 51.2% | NCI/ADR-RES ovarian 16.1%

CC(C)=CCC[C@](C)(O)[C@H]1CC[C@]2(C)[C@@H]1CC[C@@H]1[C@@]3(C)C/C(=C/c4ccco4)C(=O)C(C)(C)[C@@H]3CC[C@]12C
inactive: SR leukemia 113% | RPMI-8226 leukemia 101% | OVCAR-8 ovarian 104% | OVCAR-5 ovarian 102% | OVCAR-4 ovarian 106% | SK-OV-3 ovarian 109% | IGROV1 ovarian 107% | OVCAR-3 ovarian 103% | HS 578T breast 94.5% | NCI/ADR-RES ovarian 104%

COc1ccc(-c2noc(C(=O)O)c2-c2cc(OC)c(OC)c(OC)c2)cc1
active: RPMI-8226 leukemia 0.35% | OVCAR-3 ovarian 9.65%
inactive: SR leukemia 10.4% | OVCAR-8 ovarian 30.4% | OVCAR-5 ovarian 87% | OVCAR-4 ovarian 76.7% | SK-OV-3 ovarian 23.5% | IGROV1 ovarian 47% | HS 578T breast 13.3% | NCI/ADR-RES ovarian 27.7%

CC(C)=CC(=O)OCC(=O)O[C@@H]1C[C@]2(C(C)C)O[C@@]1(C)[C@@H]1CC[C@@H](C)[C@H]1[C@@H]2OC(=O)/C=C/c1ccccc1
inactive: SR leukemia 69.2% | RPMI-8226 leukemia 56% | OVCAR-8 ovarian 35.9% | OVCAR-5 ovarian 103% | OVCAR-4 ovarian 96.5% | SK-OV-3 ovarian 91.7% | IGROV1 ovarian 108% | OVCAR-3 ovarian 96.5% | NCI/ADR-RES ovarian 30.6%
active: HS 578T breast -0.351%

NS(=O)(=O)c1ccccc1NC(=O)Nc1nc2ccccc2s1
inactive: SR leukemia 94.4% | RPMI-8226 leukemia 102% | OVCAR-8 ovarian 100% | OVCAR-5 ovarian 101% | OVCAR-4 ovarian 93.3% | SK-OV-3 ovarian 97.3% | IGROV1 ovarian 89.1% | OVCAR-3 ovarian 108% | HS 578T breast 100% | NCI/ADR-RES ovarian 99.7%

N#CC1=C(N)Oc2c(c(=O)[nH]c3ccc(Cl)cc23)C12C(=O)c1ccccc1C2=O
inactive: SR leukemia 101% | RPMI-8226 leukemia 96.2% | OVCAR-8 ovarian 102% | OVCAR-5 ovarian 96.1% | OVCAR-4 ovarian 93.1% | SK-OV-3 ovarian 101% | IGROV1 ovarian 100% | OVCAR-3 ovarian 93.4% | HS 578T breast 83.3% | NCI/ADR-RES ovarian 102%

COC1=CC(c2ccc[nH]2)=N/C1=C\c1[nH]c(C)c(CC(=O)OCc2ccccc2)c1CCC(=O)OCc1ccccc1
active: SR leukemia -36.2% | RPMI-8226 leukemia -50.8% | OVCAR-8 ovarian -18.9% | OVCAR-5 ovarian -17.1% | SK-OV-3 ovarian -13.6% | OVCAR-3 ovarian -86.8% | HS 578T breast -18.9% | NCI/ADR-RES ovarian -26.4%
inactive: OVCAR-4 ovarian 13.6% | IGROV1 ovarian 12.6%

COc1cc2ncnc(Nc3ccc(S(=O)(=O)Nc4cc(C)on4)cc3)c2cc1OCCCN1CCN(c2ccc(F)cc2)CC1
inactive: SR leukemia 107% | RPMI-8226 leukemia 114% | OVCAR-8 ovarian 103% | OVCAR-5 ovarian 102% | OVCAR-4 ovarian 116% | SK-OV-3 ovarian 93% | IGROV1 ovarian 107% | OVCAR-3 ovarian 87.6% | HS 578T breast 90.7% | NCI/ADR-RES ovarian 107%

COc1cc2cc(NCc3cccc(Cl)c3)nc(C)c2cc1OC
active: RPMI-8226 leukemia 8.04%
inactive: SR leukemia 29.6% | OVCAR-8 ovarian 45.3% | OVCAR-5 ovarian 43.7% | OVCAR-4 ovarian 68% | SK-OV-3 ovarian 56.9% | IGROV1 ovarian 24.6% | OVCAR-3 ovarian 60.1% | HS 578T breast 76.3% | NCI/ADR-RES ovarian 42.5%

CCc1ccc(CCCC(=O)O)cc1
inactive: SR leukemia 96.2% | RPMI-8226 leukemia 103% | OVCAR-8 ovarian 107% | OVCAR-5 ovarian 98.3% | OVCAR-4 ovarian 104% | SK-OV-3 ovarian 100% | IGROV1 ovarian 105% | OVCAR-3 ovarian 108% | HS 578T breast 101% | NCI/ADR-RES ovarian 99.1%

From PubChem BioAssay (NCI)
